# Inconclusive results are not listed. Active and inactive are the calls of the source. Calls come from the whole dose curve; as a rule, active = well fitted activation curve with a large enough effect in the repeat runs; inconclusive = weak or mixed curves; inactive = flat fitted curve, though single readings scatter.
# Assay: A CellTox Green Cytotoxicity Assay to monitor cytotoxicity in HepG2 cells - 16 hour (AID 1224876); note: nearly all actives have a fitted effect of over 45% in size
# Details: CellTox Green fluorescence; series mostly up to 76.8 µM; cytotoxicity increase: at the top concentration
# Source text: National Center for Advancing Translational Sciences [NCATS]
# NIH Chemical Genomics Center [NCGC]
# U.S. Environmental Protection Agency [EPA]
# National Institutes of Environmental Health Sciences [NIEHS]
# National Toxicology Program [NTP]
# Cell-based models are critical for drug discovery. Determining the natural cytotoxic effects resulting from test compounds is an essential research activity. A CellTox Green Cytotoxicity Assay to monitor cytotoxicity in real time of continues cell culture during 40 hours of the compound treatment was used to screen Tox21 10K library compounds in HepG2 cells. CellTox Green Cytotoxicity Assay is a nonlytic, homogeneous, biofluorescent method to measure cytotoxicity in cell culture after experimental manipulation. The assay system uses a proprietary asymmetric cyanine dye that is excluded from viable cells but preferentially stains the dead cell's DNA. […] Viable cells produce no appreciable increases in fluorescence. Therefore, the fluorescence signal produced by the binding interaction with dead cell DNA is proportional to cytotoxicity.
# The mixture of HepG2 cell suspension and reagents were dispensed at 600cells/6 ul/well in 1536-well tissue culture treated black solid bottom plates using a Multidrop dispenser. After the assay plates were incubated at a 37 C/5% CO2 incubator for 5 hours, 23 nL of compounds dissolved in DMSO, positive and negative controls was transferred to the assay plate by a pintool work station. The plates were incubated at 37 C for 40 hours. The fluorescence intensity were measured at 0h, 8h, 16h, 24h, 32h and 40h time points using ViewLux plate reader during compound treatment.
# % is set by controls: 0 for no effect and ±100 for the full control effect; potency is the fitted concentration of half-maximal effect.
Structure (SMILES),Potency,cytotoxicity increase
CC12CCC(C1)C(C)(C)C2O (stereo not given),1950 nM (active),
CC(C)(CO)C(O)C(=O)NCCCO (stereo not given),,1.17% (inactive)
ONc1ccccc1,,-4.8% (inactive)
Cn1c(=O)c2[nH]c(Br)nc2n(C)c1=O,,-10.3% [at 35.3 µM] (inactive)
C/C(=C1\CCOC(=O)S1)N(C=O)Cc1cnc(C)nc1N,,-10.2% [at 35.3 µM] (inactive)
CO/N=C(/C(=O)N[C@@H]1C(=O)N2C(C(=O)[O-])=C(C[n+]3ccn4ncccc43)CS[C@H]12)c1nsc(N)n1,,-6.74% [at 35.3 µM] (inactive)
CC1=C(O)C(=O)C(C)O1 (stereo not given),,-10.9% (inactive)
c1ccc2c(CC3=NCCN3)cccc2c1,,-15.5% [at 35.3 µM] (inactive)
C=C(C)[C@@H]1CC=C(C)C(=O)C1,,3.15% (inactive)
C=Cc1ccc(C(C)(C)C)cc1,,21.8% (inactive)
CC(C)CO,,3.25% (inactive)
CC(=O)CC(=O)OC(C)(C)C,,3.07% (inactive)
CC1(C)[C@H]2CC[C@](C)(C2)[C@H]1O,,1.68% (inactive)
Cc1ncc([N+](=O)[O-])n1CC(C)O (stereo not given),,0.795% [at 35.3 µM] (inactive)
CO[C@@]1(NC(=O)Cc2cccs2)C(=O)N2C(C(=O)O)=C(COC(N)=O)CS[C@@H]21,,-0.784% [at 35.3 µM] (inactive)
CC1=NN(c2ccc(S(=O)(=O)O)cc2)C(=O)C1,,-1.31% (inactive)
O=C(CN1CCNCC1)NC1CCCCC1,,8.51% [at 35.3 µM] (inactive)
c1ccc(-c2nn[nH]n2)cc1,,0.625% (inactive)
Cc1cc(C)c(C(=O)O)c(C)c1,,3.83% (inactive)
C=CCN1C[C@H](C(=O)N(CCCN(C)C)C(=O)NCC)C[C@@H]2c3cccc4[nH]cc(c34)C[C@H]21,,-3.07% [at 35.3 µM] (inactive)

Structure (SMILES),Potency,cytotoxicity increase
COC(=O)CCCCC(=O)O,,-17.9% (inactive)
C=CCSSCCC,,-6.39% (inactive)
OC[C@H]1O[C@@H](O[C@@H]2[C@@H](CO)O[C@](O)(CO)[C@H]2O)[C@H](O)[C@@H](O)[C@H]1O,,0.517% [at 35.3 µM] (inactive)
Cc1ccc(C(=O)O)cc1[N+](=O)[O-],,9.82% (inactive)
CCCC(=O)Nc1ccc(OCC(O)CNC(C)C)c(C(C)=O)c1 (stereo not given),,-13.1% [at 35.3 µM] (inactive)
OC1(c2ccc(Cl)cc2)CCNCC1,,-11.6% [at 35.3 µM] (inactive)
CC1(C)CC(OC(=O)CCCCCCCCC(=O)OC2CC(C)(C)NC(C)(C)C2)CC(C)(C)N1,,-5.51% [at 15.8 µM] (inactive)
COc1cc2c(cc1OC)C(=O)C(CC1CCN(Cc3ccccc3)CC1)C2 (stereo not given),,5.69% [at 35.3 µM] (inactive)
CC(C)C1OCCN1CCOC(=O)NCCCCCCNC(=O)OCCN1CCOC1C(C)C (stereo not given),,4.78% (inactive)
CC(O)CC(C)O (stereo not given),,0.957% (inactive)
CCC(C)C(=O)OCCc1ccccc1 (stereo not given),,6.28% (inactive)
OCCN1CCOCC1,,-5.96% (inactive)
CC(C)c1ccc(C=O)cc1,,2.37% (inactive)
CC(=O)OCC(=O)Nc1cc(C#N)cc(NC(=O)COC(C)=O)c1Cl,,5.4% [at 35.3 µM] (inactive)
CC(C)Nc1ccccc1,,-0.436% (inactive)
CCC/C=C(\C=O)CC,,0.605% (inactive)
O=C(Cn1ccnc1[N+](=O)[O-])NCc1ccccc1,,-7.53% [at 35.3 µM] (inactive)
Cc1cccc(Cl)c1,,-4.1% (inactive)
COc1cc(OC)nc(O[C@H](C(=O)O)C(OC)(c2ccccc2)c2ccccc2)n1,,2.26% [at 35.3 µM] (inactive)
N[C@@H](CSCCCO)C(=O)O,,-15.5% [at 15.8 µM] (inactive)
